About 83,000 compounds went through this panel and 20% of them were active in at least one assay; those are over-represented in the sample as a whole.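 Results are percent growth after 48 hours of single-concentration exposure. 100 means growth as in untreated cells, lower positive values show inhibition; negative values down to -100 show cell death.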 Values without a mark were called inactive. Calls of active or inactive are those of the source. How the source made its calls: active means growth percent below 10; inactive means the rest.
How the values were obtained:
Experiment in all cases: NCI-60 one-dose screen, 48 h (100 = growth as untreated, 0 = no growth, -100 = all killed)
Conditions in all cases: 10 µM unless noted
SK-MEL-2 melanoma = system: SK-MEL-2 melanoma
EKVX NSCLC = system: EKVX NSCLC
SN12C renal = system: SN12C renal
UO-31 renal = system: UO-31 renal
TK-10 renal = system: TK-10 renal
ACHN renal = system: ACHN renal
CAKI-1 renal = system: CAKI-1 renal
A498 renal = system: A498 renal
CCRF-CEM leukemia = system: CCRF-CEM leukemia
MOLT-4 leukemia = system: MOLT-4 leukemia

SMILES | growth (SK-MEL-2 melanoma) | growth (EKVX NSCLC) | growth (SN12C renal) | growth (UO-31 renal) | growth (TK-10 renal) | growth (ACHN renal) | growth (CAKI-1 renal) | growth (A498 renal) | growth (CCRF-CEM leukemia) | growth (MOLT-4 leukemia)
O=C(CSc1nc2ccccc2c(=O)[nH]1)NNC(=O)c1ccccc1Cl | 105% | 109% | 112% | 91.2% | 105% | 112% | 90.4% | 100% | 120% | 111%
COc1ccc(/C=C/C(=O)c2ccc(OC)c(S(N)(=O)=O)c2)c(C(F)(F)F)c1 | 60.8% | 14.5% | 8.16% (active) | 25.6% | 77.9% | 9.82% (active) | 24.7% | 195% | 2.27% (active) | -0.0099% (active)
O=c1c(-c2nc(-c3ccccc3)c(-c3ccccc3)[nH]2)coc2ccc(F)cc12 | 62.9% | 25.7% | 68.9% | 40.4% | 94.3% | 51% | 64.9% | 109% | 49% | 23.6%
COc1ccc(S(=O)(=O)Nc2ccc(-c3ccc4c(c3)NC(=O)/C4=C\c3ccc[nH]3)cc2)cc1OC | 46.6% | -27.8% (active) | -0.885% (active) | 54.7% | 11.7% | -31.4% (active) | -11% (active) | 121% | 58.6% | 49%
Cc1ccccc1NC(=O)c1cccc(NC(=O)CCl)c1 | 92.9% | 97% | 15.4% | 71.3% | 88.2% | 22.8% | 74.5% | 105% | 8.03% (active) | 29.7%
O=[N+]([O-])c1cccc(-c2nnc3c(/C=C/c4ccc(F)cc4)nc4ccccc4n23)c1 | 97.7% | 96.2% | 88% | 78.3% | 121% | 93.8% | 88.8% | 102% | 102% | 90.7%
N#Cc1ccc(C(=O)NNC(=O)CSc2nc3sc4c(c3c(=O)n2-c2ccc(Cl)cc2)CCCC4)cc1 | 94.2% | 54.3% | 41.7% | 42.7% | 115% | 71.2% | 53.1% | 89.2% | 48.9% | 46.3%
COC(=O)c1cc(C(=O)C(C)(C)C)n2c3ccccc3c3ccccc3c12 | 93.3% | 101% | 95.5% | 84.7% | 121% | 89.7% | 60.7% | 156% | 75.8% | 67.1%
CCc1ccccc1-c1nc(CN[C@@H]2C[C@@H]3C[C@H]([C@H]2C)C3(C)C)c(C)o1 | -83.6% (active) | -81.8% (active) | -79.3% (active) | -87.8% (active) | -88.9% (active) | -97.9% (active) | -95% (active) | -90.9% (active) | 3.82% (active) | -28.2% (active)
Nc1nn2c(-c3cc4cc(Br)ccc4oc3=O)ccnc2c1N=Nc1ccc(Br)cc1 | 60% | 25.9% | -23.6% (active) | 0.343% (active) | 23.4% | 10.7% | 3.98% (active) | -4.21% (active) | 96.6% | 83.1%
C[C@@H]1CN(c2ccc3ncc(C#Cc4cncc(C(=O)Nc5ccc(CN6CCN(C)CC6)c(C(F)(F)F)c5)c4)n3n2)C[C@@H](C)O1 | -88.4% (active) | -96% (active) | -66.5% (active) | -99.3% (active) | -98% (active) | -95.3% (active) | -95.3% (active) | -99% (active) | -36% (active) | 4.86% (active)

From PubChem BioAssay (NCI)
